We go through 17 compounds from PubChem BioAssay (NCATS).

Records with an inconclusive call do not appear. Values without a mark were called inactive. Active and inactive are the calls of the source. The call rests on the fitted dose curve; in most records, active means well fitted inhibition curve with a large enough effect; inconclusive means small, poorly fitted or top-dose-only effect; inactive means flat fitted curve, though single readings scatter.

Test [1] can be described thus: qHTS profiling for inhibitors of Plasmodium falciparum proliferation (AID 504749). Further: nearly all actives have a fitted effect of over 60% in size.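 On activity, negative = inhibition: 0% = DMSO vehicle and full inhibition = artemisinin control.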 The settings on record: P. falciparum in erythrocytes, SYBR Green DNA, 72 h. The method in brief:
(§1)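 Parasite proliferation within erythrocytes, 72 h exposure. Endpoint: SYBR Green I fluorescence after overnight lysis at room temperature. Controls: 0.29 uM artemisinin, DMSO.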
(Quantitative high-throughput screening tests each substance at several concentrations.)

The subject of a further test is 3D7. The test is described as above. The settings on record: P. falciparum in erythrocytes, SYBR Green DNA, 72 h; series mostly up to 28.7 µM. The method in brief:
as §1

The test system of the next test is 7G8. The test is described as above. The settings on record: P. falciparum in erythrocytes, SYBR Green DNA, 72 h; series mostly up to 28.7 µM. The gist of the method: as §1
The test system of another test is AA1029. The test is described as above. The settings on record: P. falciparum in erythrocytes, SYBR Green DNA, 72 h; series mostly up to 28.7 µM. The method in brief:
as §1

Another test relates to AS120. Described as above. The settings on record: P. falciparum in erythrocytes, SYBR Green DNA, 72 h; series mostly up to 28.7 µM. The method in brief:
as §1

In a further test the test system is ATS189. The test is described as above. The settings on record: P. falciparum in erythrocytes, SYBR Green DNA, 72 h; series mostly up to 28.7 µM. The gist of the method:
as §1

The subject of the next test is ATS95. The test is described as above. As to conditions: P. falciparum in erythrocytes, SYBR Green DNA, 72 h; series mostly up to 28.7 µM. The gist of the method: as §1
For another test, the system named is C2A. Described as above. As to conditions: P. falciparum in erythrocytes, SYBR Green DNA, 72 h; series mostly up to 28.7 µM. The method in brief:
as §1

The next test deals with CP185. The description is as above. As to conditions: P. falciparum in erythrocytes, SYBR Green DNA, 72 h; series mostly up to 28.7 µM. The gist of the method: as §1
In a further test the test system is CP191. Described as above. As to conditions: P. falciparum in erythrocytes, SYBR Green DNA, 72 h; series mostly up to 28.7 µM. The gist of the method: as §1
In a further test the test system is CP192. Described as above. As to conditions: P. falciparum in erythrocytes, SYBR Green DNA, 72 h; series mostly up to 28.7 µM. The gist of the method: as §1
The test system of a further test is CP194. Described as above. The settings on record: P. falciparum in erythrocytes, SYBR Green DNA, 72 h; series mostly up to 28.7 µM. The gist of the method: as §1
Another test relates to CP201. Described as above. As to conditions: P. falciparum in erythrocytes, SYBR Green DNA, 72 h; series mostly up to 28.7 µM. The method in brief: as §1
[2] abbreviates: at 28.7 µM (top of the series), parasite line A.
[3] abbreviates: at 28.7 µM (top of the series), parasite line B.
Potency means the concentration at half of the fitted maximal effect.

In the case of `CCOC(=O)c1ccccc1C(=O)OCC`, the activity, negative = inhibition was 8.38% in [1] (setting [2]) and -4.32% in [1] (setting [3]). Further, the Potency entry in the test with 3D7, in the test on 7G8, in the test with AA1029, with AS120, in the test on ATS189 and in the test with ATS95 was “inactive” each time. In addition, the Potency entry in the test on C2A, in the test with CP185, in the test with CP191, in the test with CP192, with CP194 and with CP201 was “inactive” throughout.

With `CC(N)Cc1ccc(O)cc1` (stereo not given), the activity, negative = inhibition in test [1] (setting [2]) was -0.875%; in test [1] (setting [3]) it was 1.76%. In addition, the Potency entry with 3D7, in the test with 7G8, in the test with AA1029, with AS120, in the test with ATS189 and in the test with ATS95 was “inactive” in each case. For the same compound, the Potency result in the test on C2A, with CP185, in the test with CP191, in the test with CP192, in the test on CP194 and in the test on CP201 was “inactive” throughout.

For `C[N+]1(C)CCCCC1COC(=O)C(O)(c1ccccc1)c1ccccc1` (stereo not given), the activity, negative = inhibition in test [1] (setting [2]) is -21.5%; in test [1] (setting [3]) it was -9.17%. The Potency entry in the test on 3D7, in the test on 7G8, in the test on AA1029, with AS120, in the test on ATS189 and in the test on ATS95 was “inactive” each time. The Potency result in the test with C2A, in the test on CP185, in the test on CP191, with CP192, in the test with CP194 and in the test with CP201 was “inactive” throughout.

Regarding `O=P(O)(O)C(Cl)(Cl)P(=O)(O)O`, the activity, negative = inhibition is 6.37% in test [1] (setting [2]) and 14% in [1] (setting [3]). Also, the Potency entry with 3D7, in the test with 7G8, in the test with AA1029, in the test with AS120, with ATS189 and with ATS95 was “inactive” throughout. In addition, the Potency entry with C2A, in the test on CP185, in the test on CP191, with CP192, in the test on CP194 and in the test on CP201 was “inactive” each time.

Take `N#CN`: the activity, negative = inhibition in test [1] (setting [2]) is 10.5%; in test [1] (setting [3]), 6.79%. Further, the Potency entry with 3D7, with 7G8, with AA1029, with AS120, in the test on ATS189 and in the test on ATS95 was “inactive” each time. Also, the Potency entry in the test with C2A, in the test on CP185, in the test on CP191, in the test on CP192, in the test with CP194 and in the test on CP201 was “inactive” each time.

Consider `CN1c2ccccc2C(NCCCCCCC(=O)O)c2ccc(Cl)cc2S1(=O)=O` (stereo not given), for which the activity, negative = inhibition in test [1] (setting [2]) is 2.2%; in [1] (setting [3]) it was -5.71%. For the same compound, the Potency result in the test with 3D7, in the test on 7G8, in the test on AA1029, in the test on AS120, in the test on ATS189 and with ATS95 was “inactive” each time. The Potency entry with C2A, in the test with CP185, in the test with CP191, in the test on CP192, with CP194 and with CP201 was “inactive” throughout.

In the case of `CCC(N)Cc1c[nH]c2ccccc12` (stereo not given), the activity, negative = inhibition was -18.9% in test [1] (setting [2]) and 9.32% in test [1] (setting [3]). Further, the Potency entry in the test on 3D7, in the test with 7G8, in the test with AA1029, in the test with AS120, in the test on ATS189 and in the test on ATS95 was “inactive” each time. Besides, the Potency result with C2A, in the test with CP185, in the test on CP191, in the test on CP192, in the test on CP194 and with CP201 was “inactive” in each case.

For the compound `N#CC1(N2CCCCC2)CCCCC1`, the activity, negative = inhibition is 7.09% in [1] (setting [2]) and 1.5% in [1] (setting [3]). Further, the Potency entry in the test on 3D7, in the test with 7G8, with AA1029, in the test on AS120, with ATS189 and in the test with ATS95 was “inactive” throughout. Further, the Potency result in the test with C2A, in the test on CP185, in the test with CP191, in the test on CP192, in the test with CP194 and with CP201 was “inactive” in each case.

In the case of `CNC(=O)OCC[N+](C)(C)C`, the activity, negative = inhibition is 18.2% in [1] (setting [2]) and 8.99% in [1] (setting [3]). Besides, the Potency result in the test with 3D7, with 7G8, in the test on AA1029, in the test on AS120, in the test on ATS189 and in the test with ATS95 was “inactive” throughout. Further, the Potency entry in the test on C2A, in the test with CP185, in the test with CP191, in the test with CP192, in the test on CP194 and with CP201 was “inactive” in each case.

`O=c1[nH]c(=O)n(Cl)c(=O)n1Cl`: the figures for the activity, negative = inhibition in test [1] (setting [2]) and in [1] (setting [3]) were -5.08% and 11.2%, respectively. Moreover, the Potency result in the test on 3D7, with 7G8, with AA1029, in the test with AS120, with ATS189 and in the test on ATS95 was “inactive” throughout. Moreover, the Potency entry in the test on C2A, with CP185, with CP191, in the test on CP192, in the test on CP194 and with CP201 was “inactive” each time.

As to `COc1ccc2c3c1O[C@H]1C(=O)CC[C@H]4[C@@H](C2)N(C)CC[C@]314`, the activity, negative = inhibition is 0.497% in test [1] (setting [2]) and -7.39% in test [1] (setting [3]). In addition, the Potency result in the test with 3D7, in the test with 7G8, with AA1029, with AS120, in the test with ATS189 and in the test with ATS95 was “inactive” throughout. Moreover, the Potency result with C2A, in the test with CP185, with CP191, with CP192, with CP194 and with CP201 was “inactive” each time.

For `CCC(C)(S(=O)(=O)CC)S(=O)(=O)CC`, the results for the activity, negative = inhibition in test [1] (setting [2]) and in [1] (setting [3]) were 9.02% and 9.51%, respectively. The Potency result in the test with 3D7, in the test with 7G8, in the test with AA1029, in the test with AS120, with ATS189 and in the test with ATS95 was “inactive” each time. For the same compound, the Potency result in the test on C2A, in the test on CP185, with CP191, in the test with CP192, with CP194 and in the test on CP201 was “inactive” throughout.

With `CC(Cc1ccccc1)NC=O` (stereo not given), the values for the activity, negative = inhibition in test [1] (setting [2]) and in test [1] (setting [3]) were 1.78% and 3.72%, respectively. Moreover, the Potency result with 3D7, with 7G8, with AA1029, with AS120, in the test with ATS189 and in the test on ATS95 was “inactive” throughout. The Potency entry in the test on C2A, in the test with CP185, in the test with CP191, in the test with CP192, in the test with CP194 and in the test with CP201 was “inactive” throughout.

`CCC1(C)CC(=O)NC(=O)C1`: the activity, negative = inhibition in [1] (at 12.8 µM (top of the series), parasite line A) is 7.23%; in test [1] (at 12.8 µM (top of the series), parasite line B), 5.64%. Moreover, the Potency result with 3D7, in the test with 7G8, with AA1029, with AS120, in the test on ATS189 and in the test with C2A was “inactive” in each case. Also, the Potency entry in the test with CP185, in the test with CP191, in the test with CP192, in the test on CP194 and in the test with CP201 was “inactive” in each case.

In the case of `CN1C2CCC1CC(OC(c1ccccc1)c1ccc(Cl)cc1)C2` (stereo not given), the Potency in test [1] (parasite line A) was 5.01 µM (active); in [1] (parasite line B), 7.08 µM (active); with 3D7 it was 12.6 µM (active); in the test on 7G8 it was 4.47 µM (active); with AA1029 it was 11.2 µM (active); in the test on AS120, 11.2 µM (active). The Potency in the test on ATS189 is 10 µM (active); with ATS95, 8.91 µM (active); with C2A it was 11.2 µM (active); in the test with CP185, 12.6 µM (active); in the test on CP191, 4.47 µM (active); in the test with CP194, 10.7 µM (active).

`CCCC(C)C1(CC)C(=O)NC(=O)NC1=O` (stereo not given): the values for the activity, negative = inhibition in test [1] (setting [2]) and in [1] (setting [3]) were 2.58% and 0.184%, respectively. Besides, the Potency result in the test with 3D7, with 7G8, in the test with AA1029, in the test on AS120, with ATS189 and in the test on ATS95 was “inactive” throughout. The Potency entry with C2A, with CP185, with CP191, in the test with CP192, with CP194 and in the test with CP201 was “inactive” throughout.

As for `COc1ccc(OC)c(C(O)C(C)N)c1` (stereo not given), the figures for the activity, negative = inhibition in test [1] (setting [2]) and in test [1] (setting [3]) were 12.5% and -2.03%, respectively. In addition, the Potency result in the test on 3D7, in the test on 7G8, in the test with AA1029, with AS120, with ATS189 and with ATS95 was “inactive” throughout. Besides, the Potency result with C2A, with CP185, in the test with CP191, in the test on CP192, with CP194 and with CP201 was “inactive” throughout.
